Results from PubChem BioAssay AID1775 (NMMLSC, 2009).
Out of some 220,000 compounds screened, about 820 (0.37%) were called active. Rule as the data show it: active = fluorescence above about 47; inactive = the rest. What follows is part of a selection rich in actives, with near analogues and random picks from the rest.

Experiment: green autofluorescence of compounds with avidin beads – biophysical, 488/530 nm, flow cytometry, artefact control, profiling panel (AID 1775)
Conditions: compound fluorescence 488/530 nm, at 10 µM, active compounds read high
With `O=C(NCCOc1ccccc1Cl)C(=O)Nc1ccccc1` the fluorescence (KMESF) was 2 (inactive).
With `Cc1nc(-c2ccc(Cl)cc2)sc1C1(C)CC(c2ccccc2F)=NO1` (stereo not given) the fluorescence (KMESF) was 7 (inactive).
For `CCCc1nc(SCC(=O)Nc2ccc(S(=O)(=O)N(C)C)cc2)c2ccccc2n1`, the fluorescence (KMESF) was 1 (inactive).
In the case of `O=C(CCCCCN1C(=O)c2cccc3cccc(c23)C1=O)NCc1ccco1`, the fluorescence (KMESF) is reported as 4 (inactive).
In the case of `COC(=O)c1c(NC(=O)CN(c2ccc(C)c(C)c2)S(C)(=O)=O)sc2c1CCCC2`, the fluorescence (KMESF) is reported as 7 (inactive).
With `O=C(Nc1cccc(-c2nc3ccccc3[nH]2)c1)c1ccc(C(=O)Nc2cccc(-c3nc4ccccc4[nH]3)c2)cc1` the fluorescence (KMESF) was 151 (active).
For `O=C(Nc1ccc(-n2ccnc2P(=O)(O)c2ccccc2)cc1)c1ccccc1Br`, the fluorescence (KMESF) was 81 (active).
With `CSc1ccccc1NC(=O)Cc1ccc(Br)cc1` the fluorescence (KMESF) was 12 (inactive).
With `O=C(CCc1[nH]c2ccccc2c1Sc1ccccc1)N(CCO)CCO` the fluorescence (KMESF) was 16 (inactive).
In the case of `CCOC(=O)c1sc(NC(=O)CSc2n[nH]c(CC)n2)nc1C`, the fluorescence (KMESF) is reported as 15 (inactive).
In the case of `O=C(CSc1ccccc1F)NC1CCS(=O)(=O)C1` (stereo not given), the fluorescence (KMESF) is reported as 9 (inactive).
For `O=C1NC2(CCCCCC2)C(=O)N1CCS(=O)(=O)Oc1ccccc1`, the fluorescence (KMESF) was 12 (inactive).
With `Cc1cc(N2CCN(c3ccc(F)cc3)CC2)n2ncnc2n1` the fluorescence (KMESF) was 9 (inactive).
In the case of `O=C(COC(=O)C12CC3CC(CC(C3)C1)C2)NCc1ccco1`, the fluorescence (KMESF) is reported as 56 (active).
For `O=C(NC1CC1)c1cccc(Br)c1`, the fluorescence (KMESF) was 4 (inactive).
For `CCNC(=O)CCc1nc(-c2ccc(C)cc2)no1`, the fluorescence (KMESF) was 4 (inactive).
For `COc1ccc(C2CC(c3ccccc3)Nc3ncnn32)cc1` (stereo not given), the fluorescence (KMESF) was 9 (inactive).
In the case of `O=C(COC(=O)CCC(=O)c1cccs1)NCc1ccco1`, the fluorescence (KMESF) is reported as 9 (inactive).
With `O=C(CC12CC3CC(CC(C3)C1)C2)NCc1ccco1` the fluorescence (KMESF) was 11 (inactive).
For `O=C(COC(=O)Cn1cnc2ccccc2c1=O)NCC12CC3CC(CC(C3)C1)C2`, the fluorescence (KMESF) was 5 (inactive).
In the case of `CCC(C)(C)n1nnnc1C(c1cccs1)N1CCN(Cc2ccccc2)CC1` (stereo not given), the fluorescence (KMESF) is reported as 5 (inactive).
In the case of `Cn1c(SCc2c(F)cccc2Cl)nnc1-c1cnccn1`, the fluorescence (KMESF) is reported as 1 (inactive).
With `Fc1cccc(Cl)c1CSc1ccc(-c2ccco2)nn1` the fluorescence (KMESF) was 49 (active).
With `Cc1cc(OC(=O)c2ccccc2)c([N+](=O)[O-])c(=O)[nH]1` the fluorescence (KMESF) was 13 (inactive).
In the case of `Cc1cc(C)nc(NC(=O)/C=C/c2ccc(Cl)cc2)n1`, the fluorescence (KMESF) is reported as 6 (inactive).
In the case of `CCc1cccc(C)c1N(C(=O)Cn1c(CO)nc2ccccc21)C(C)COC` (stereo not given), the fluorescence (KMESF) is reported as 5 (inactive).
For `O=C1CC(Cc2ccc(Cl)cc2)C(=O)N1c1cc(Cl)ccn1` (stereo not given), the fluorescence (KMESF) was 3 (inactive).
In the case of `O=C(COc1ccc(Cl)cc1)N1CCN(c2cccc(C(F)(F)F)c2)CC1`, the fluorescence (KMESF) is reported as 20 (inactive).
In the case of `Cc1ncoc1C(=O)N1CCCC(C(=O)c2ccc3c4c(cccc24)CC3)C1` (stereo not given), the fluorescence (KMESF) is reported as 10 (inactive).
In the case of `Cc1[nH]nc(SCC(=O)NCC(C)C)c1[N+](=O)[O-]`, the fluorescence (KMESF) is reported as 6 (inactive).
In the case of `Clc1ccc(C2CC(c3cccs3)n3ncnc3N2)cc1Cl` (stereo not given), the fluorescence (KMESF) is reported as 7 (inactive).
In the case of `O=C1CS(=O)CN1c1ccc(Oc2ccccc2)cc1` (stereo not given), the fluorescence (KMESF) is reported as 9 (inactive).
For `COc1cc2c(cc1OC)C(c1ccncc1)CC(=O)N2` (stereo not given), the fluorescence (KMESF) was 47 (active).
In the case of `CC(C)C(=O)Nc1c(O)c2ccccc2[nH]c1=O`, the fluorescence (KMESF) is reported as 10 (inactive).
In the case of `COc1cc(/C=C/C(=O)OCC(=O)N2CCOCC2)ccc1OCC#N`, the fluorescence (KMESF) is reported as 10 (inactive).
In the case of `O=C(COc1cccc(-n2cnnn2)c1)NCCC1=CCCCC1`, the fluorescence (KMESF) is reported as 5 (inactive).
In the case of `O=C(CCc1ccccc1)NCCc1cccs1`, the fluorescence (KMESF) is reported as 6 (inactive).
In the case of `CCOc1ccc(S(=O)(=O)N/N=C(\C)c2ccc(Cl)c(Cl)c2Cl)cc1`, the fluorescence (KMESF) is reported as 7 (inactive).
For `Cc1nnc(Nc2ccccc2F)s1`, the fluorescence (KMESF) was 5 (inactive).
For `O=C(CSc1ccccc1)Nc1ccc(C(=O)Nc2cccc(O)c2)cc1`, the fluorescence (KMESF) was 15 (inactive).
In the case of `CC(CO)(CO)NC(=O)c1ccc(=O)[nH]n1`, the fluorescence (KMESF) is reported as 4 (inactive).
For `O=C(/C=C/Nc1ccccc1)c1cnc(-c2ccccc2)s1`, the fluorescence (KMESF) was 49 (active).
With `O=C(COC(=O)Cn1cnc2ccccc2c1=O)NCc1ccccc1Cl` the fluorescence (KMESF) was 58 (active).
With `CC(C)(C)NC(=O)NCc1ccco1` the fluorescence (KMESF) was 6 (inactive).
With `O=C(Cc1c(F)cccc1Cl)N1CCN(C(=O)c2ccco2)CC1` the fluorescence (KMESF) was 91 (active).
With `O=C(NNS(=O)(=O)c1ccc(F)cc1)c1cnccn1` the fluorescence (KMESF) was 10 (inactive).
With `CCOc1cnc(C(=O)NNC(=O)c2ccccc2Br)o1` the fluorescence (KMESF) was 15 (inactive).
With `CCN(CC(=O)Nc1cccc(S(N)(=O)=O)c1)Cc1nc2ccccc2c(=O)[nH]1` the fluorescence (KMESF) was 7 (inactive).
With `CC(C)CCNC(=O)C(C)N(C(=O)Cn1nnc(-c2ccc(F)cc2)n1)C1CCCC1` (stereo not given) the fluorescence (KMESF) was 51 (active).
With `CCOC(=O)/C=C/CN(C(=O)OC(C)(C)C)S(=O)(=O)N1CC=CC1` the fluorescence (KMESF) was 9 (inactive).
With `CCOC(=O)CC(NC(=O)C1c2ccccc2Oc2ccccc21)c1ccc(C)cc1` (stereo not given) the fluorescence (KMESF) was 11 (inactive).
In the case of `CN(CC(=O)NC1CCCCC1)S(=O)(=O)c1ccc(Br)s1`, the fluorescence (KMESF) is reported as 32 (inactive).
In the case of `O=C(Nc1ccccc1Cl)c1ccccc1S(=O)(=O)c1ccccc1[N+](=O)[O-]`, the fluorescence (KMESF) is reported as 11 (inactive).
For `CN(C)c1ccc(/C=C/C(=O)c2ccc(O)cc2)cc1[N+](=O)[O-]`, the fluorescence (KMESF) was 6 (inactive).
For `CCCCN(Cc1ccccc1)C(=O)C1CCN(Cc2sccc2C)CC1`, the fluorescence (KMESF) was 5 (inactive).
With `COc1ccc(/C(=N\O)c2nccc3cc(OC)c(OC)cc23)cc1OC` the fluorescence (KMESF) was 7 (inactive).
With `CC1=CC(=C(C#N)c2nc3ccccc3s2)C=C(C)N1c1ccc(F)cc1F` the fluorescence (KMESF) was 9 (inactive).
For `CN(CC(=O)NC1CCCCC1)S(=O)(=O)c1cccc2cccnc12`, the fluorescence (KMESF) was 118 (active).
For `CC(CNC(=O)c1ccc(Br)o1)NC(=O)c1ccc(Br)o1` (stereo not given), the fluorescence (KMESF) was 48 (active).
In the case of `COC(=O)CNC(=O)c1ccc(OC2CCN(C(=O)C3CC3)CC2)cc1`, the fluorescence (KMESF) is reported as 7 (inactive).
For `Fc1cccc(CSc2nnc3ccc(-c4ccncc4)nn23)c1`, the fluorescence (KMESF) was 6 (inactive).
With `Cc1cc(C)nc(/N=C2\NC(=O)CC(C(=O)O)N2c2ccc(Cl)cc2Cl)n1` (stereo not given) the fluorescence (KMESF) was 66 (active).
For `CCCn1c(SCC(=O)N2CCc3ccccc32)nnc1-c1ccncc1`, the fluorescence (KMESF) was 7 (inactive).
In the case of `CC(=O)Nc1cccc(Oc2cc(C#N)c(C#N)cc2N2CCOCC2)c1`, the fluorescence (KMESF) is reported as 7 (inactive).
For `COCCCn1c(-c2cccs2)nc2nc3ccccc3nc21`, the fluorescence (KMESF) was 6 (inactive).
For `CNC(=S)N1CCC(NC(=O)C(Cc2ccc(F)cc2)NC(C)=O)CC1` (stereo not given), the fluorescence (KMESF) was 10 (inactive).
With `COC(=O)c1c(C)oc(C)c1S(=O)(=O)NCc1ccc(Cl)cc1` the fluorescence (KMESF) was 6 (inactive).
For `Fc1ccc(Cn2nnnc2C(c2cccs2)N2CCCCCC2)cc1` (stereo not given), the fluorescence (KMESF) was 62 (active).
For `COc1ccc(Br)cc1C(=O)Nc1cccc(C)c1C`, the fluorescence (KMESF) was 8 (inactive).
With `Cc1cc(C(=O)NCCc2ccc(Cl)cc2)n(-c2ccccc2)n1` the fluorescence (KMESF) was 6 (inactive).
For `COC(=O)CSc1ccc2nnc(CCNS(=O)(=O)c3ccc(C)cc3)n2n1`, the fluorescence (KMESF) was 4 (inactive).
In the case of `COC(=O)c1ccc(S(=O)(=O)N(CCO)Cc2ccccc2)n1C`, the fluorescence (KMESF) is reported as 6 (inactive).
For `CCOC(=O)c1sc(NC(=O)c2ccncc2)nc1C`, the fluorescence (KMESF) was 4 (inactive).
With `CC(=O)N/N=C(\C)c1ccc(Br)cc1Br` the fluorescence (KMESF) was 173 (active).
In the case of `Cc1c(NC(=S)Nc2ccccc2)c(=O)n(-c2ccccc2)n1C`, the fluorescence (KMESF) is reported as 4 (inactive).
For `CC(C)OCCCNc1nc2c(c(=O)n(Cc3ccccc3F)c(=O)n2C)n1C`, the fluorescence (KMESF) was 16 (inactive).
In the case of `O=C(CN1C(=O)NC2(CCCCCC2)C1=O)NC1CC1`, the fluorescence (KMESF) is reported as 14 (inactive).
In the case of `CC(C)CCNC(=O)CN(C(=O)Cn1nnc(-c2ccc(F)cc2)n1)C1CCCC1`, the fluorescence (KMESF) is reported as 14 (inactive).
With `Cc1cs/c(=N\N=C\c2ccc(O)cc2)n1Cc1ccco1` the fluorescence (KMESF) was 7 (inactive).
For `CC(=O)c1cnc(-c2ccccc2)s1`, the fluorescence (KMESF) was 9 (inactive).
In the case of `O=C(O)CCC(=O)N(Cc1cccs1)Cc1cccs1`, the fluorescence (KMESF) is reported as 74 (active).
For `Cc1ccc2c(C)c(C(=O)N3CCC(N4CCC(C(=O)NC5CC5)CC4)CC3)oc2c1`, the fluorescence (KMESF) was 8 (inactive).
With `N#Cc1ccc(N2Cc3ccccc3/C2=N/C(=O)Nc2ccc(Cl)cc2)cc1` the fluorescence (KMESF) was 15 (inactive).
In the case of `COC(=O)c1c(C(=O)OC)c(-c2cccc(C)c2)n2c1CS(=O)C2` (stereo not given), the fluorescence (KMESF) is reported as 7 (inactive).
For `Cc1ccccc1C(OCCN(C)C)C1CCCCC1` (stereo not given), the fluorescence (KMESF) was 13 (inactive).
For `Cc1ccc(S(=O)(=O)N2CCOCC2)cc1C(=O)NC(=S)N(Cc1ccccc1)C(C)C`, the fluorescence (KMESF) was 4 (inactive).
With `O=C(/C=C/c1ccco1)Nc1cccc(-c2nc3ccccc3[nH]2)c1` the fluorescence (KMESF) was 9 (inactive).
With `Cc1c(CN2CCCC(C(=O)c3cccc(Cl)c3)C2)c(=O)n(-c2ccccc2)n1C` (stereo not given) the fluorescence (KMESF) was 67 (active).
In the case of `Cn1c(=O)c2c(ncn2CCc2ccccc2)n(C)c1=O`, the fluorescence (KMESF) is reported as 11 (inactive).
In the case of `Cc1ccc(OCC(=O)Nc2nnc(-c3ccco3)s2)cc1`, the fluorescence (KMESF) is reported as 8 (inactive).
In the case of `COc1ccccc1NC(=O)C[n+]1ccccc1`, the fluorescence (KMESF) is reported as 10 (inactive).
For `CC1Cc2ccccc2N1S(=O)(=O)c1ccc(Cl)nc1` (stereo not given), the fluorescence (KMESF) was 4 (inactive).
For `Nc1c(-c2ccc(F)cc2)cnc2ncnn12`, the fluorescence (KMESF) was 76 (active).
For `CS/C(=C\C(=O)c1ccco1)Nc1ccccc1Cl`, the fluorescence (KMESF) was 7 (inactive).
In the case of `CC(=O)NCC(=O)N(Cc1ccco1)C1(C(=O)NC2CCCC2)CCCCC1`, the fluorescence (KMESF) is reported as 6 (inactive).
In the case of `CC(C)(C)Nc1c(-c2cccs2)nc2ccccn12`, the fluorescence (KMESF) is reported as 9 (inactive).
For `COc1cc(N2CCCC2)c(OC)cc1/C=C(/C#N)c1cccc(Br)c1`, the fluorescence (KMESF) was 47 (active).
In the case of `CC(C)(C)OC(=O)N/N=C/c1cn(-c2ccccc2)nc1-c1cccnc1`, the fluorescence (KMESF) is reported as 13 (inactive).
For `CCCCc1nc2c(=O)[nH]c3ccccc3c2o1`, the fluorescence (KMESF) was 26 (inactive).
With `COC/C=C/C1=CC2=CC(=O)C(C)(OC(=O)CCC(=O)OC)C(=O)C2=CO1` (stereo not given) the fluorescence (KMESF) was 10 (inactive).
